Bioassay records as filed in PubChem BioAssay.
Shown is part of a subset that was picked to be rich in hits.
HT1080 IDH1KD tx: toxicity to HT-1080 IDH1 knockdown cells (counter line); HT-1080 IDH1 knockdown viability, ATP luminescence, 48 h; Potency, µM (highest dose often 46.1 µM), for inactives: at the top dose activity, negative = toxicity, hits mostly cytotoxic; actives 2% (n = 360,000); AID 686971;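 also: potency is read from the fitted curve at half-maximal effect; 0% = DMSO wells and -100% = cell-free medium wells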
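Viability of IDH1-knockdown HT-1080 fibrosarcoma cells was assessed by CellTiter-Glo after 48 h at 37 °C with titrated compound; concentration-effect curves were classified by fit quality and response size.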
12-LOX inh: inhibitors of human 12S-lipoxygenase ALOX12; P18054; purified 12hLO, xylenol orange hydroperoxide absorbance; Potency, µM (titrated, usually from 108 µM), without a hit: at the highest dose activity change, negative = inhibition, hits mostly inhibitors; actives 1.1% (n = 580,000); AID 1671190; also: potency is read from the fitted curve at half-maximal effect
Target sequence (P18054 whole entry, looked up): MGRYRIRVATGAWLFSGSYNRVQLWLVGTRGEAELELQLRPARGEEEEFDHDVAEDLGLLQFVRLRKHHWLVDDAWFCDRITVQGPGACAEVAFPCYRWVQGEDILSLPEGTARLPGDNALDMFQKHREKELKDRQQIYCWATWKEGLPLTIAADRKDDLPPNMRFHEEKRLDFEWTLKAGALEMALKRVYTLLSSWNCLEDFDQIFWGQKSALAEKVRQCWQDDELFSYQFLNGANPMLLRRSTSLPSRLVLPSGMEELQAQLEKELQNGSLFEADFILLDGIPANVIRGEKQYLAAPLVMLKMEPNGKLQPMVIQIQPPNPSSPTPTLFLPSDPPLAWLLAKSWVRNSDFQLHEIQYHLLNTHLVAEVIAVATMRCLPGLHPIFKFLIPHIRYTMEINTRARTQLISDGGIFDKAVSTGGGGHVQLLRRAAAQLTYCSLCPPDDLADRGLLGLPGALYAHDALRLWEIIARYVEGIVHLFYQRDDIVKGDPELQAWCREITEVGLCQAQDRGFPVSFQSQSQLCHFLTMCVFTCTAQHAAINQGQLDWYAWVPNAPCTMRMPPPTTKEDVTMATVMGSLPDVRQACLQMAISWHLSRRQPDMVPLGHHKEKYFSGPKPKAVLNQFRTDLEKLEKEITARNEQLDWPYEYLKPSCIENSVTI
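Purified human 12hLO at 150 nM in 25 mM Hepes, 0.01% Triton X-100, pH 7.0, preincubated 15 min at room temperature with compound. Reaction started with 40 uM arachidonic acid, 30 min at room temperature. Hydroperoxide measured by Fe-xylenol orange, 573/405 nm absorbance ratio.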
IL-1B inflam inh: inflammasome signaling inhibition, IL-1 beta readout; AID 743279; activity change, % at 57.5 µM; actives 4.7% (n = 360,000); THP-1 LPS/ATP IL-1B secretion, AlphaLISA, 16 h; stronger effect = lower value; in the data active = activity change below about -50%; inconclusive = mostly about -30% to -49%
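THP-1 cells pretreated 1 hr with compounds (up to 57.5 uM final), then stimulated with LPS (250 ng/mL final) plus ATP (1.25 mM final); secreted IL-1B measured by AlphaLISA after 16 hr, decreased signal indicating inhibition.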
TDP1 cell CPT: DT40-hTDP1 cell growth loss with CPT. chicken DT40 Tdp1-/-;hTDP1 cells + 20 nM CPT, ATP luminescence, 48 h. Potency, µM (doses to about 46.2 µM), inactives show at the highest dose activity change, negative = growth inhibition, usual class: inhibitors. actives 12% (n = 420,000). AID 686979; also: potency is read from the fitted curve at half-maximal effect; nearly all actives have a fitted effect of over 55% in size
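Chicken DT40 Tdp1-/- cells stably complemented with human TDP1 were seeded at 400 cells/well in medium containing 20 nM camptothecin, exposed to pin-transferred compounds, and grown at 37 °C for at least 48 hr. Viability was read as ATP luminescence.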
DT40 TDP1 no CPT: qHTS for Inhibitors of human tyrosyl-DNA phosphodiesterase 1 (TDP1): qHTS in cells in absence of CPT; Potency, µM (doses to about 46.2 µM), for the others: at the highest dose activity change, negative = growth inhibition, hits mostly inhibitors; actives 15% (n = 420,000); DT40 Tdp1-/- hTDP1 cells, no CPT, ATP luminescence, 48 h; AID 686978, 2013; also: potency is read from the fitted curve at half-maximal effect; nearly all actives have a fitted effect of over 55% in size
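Chicken DT40 Tdp1-/- cells complemented with human TDP1, screened without camptothecin (DMSO vehicle only), 400 cells/well. Compounds pin-transferred, cells incubated at 37 °C for at least 48 hr. Growth read as ATP-dependent luminescence (CellTiter-Glo, 30 min at RT).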
HT1080NT lethal: kills 2HG-producing HT-1080-NT fibrosarcoma cells; HT-1080-NT fibrosarcoma viability, CellTiter-Glo ATP luminescence, 48 h; Potency, µM (highest dose often 46.1 µM), for inactives: at the highest dose activity, negative = less viability, hits mostly cytotoxic; actives 1.6% (n = 360,000);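 also: NT is the 2HG producing partner of a matched IDH1 knockdown line; potency is read from the fitted curve at half-maximal effect; 0% = DMSO-treated cells and -100% = media-only wells without cells; nearly all actives have a fitted effect of over 55% in size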
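Toxicity toward the 2HG-producing NT line was scored as %Activity, normalised to DMSO and no-cell wells, from CellTiter-Glo luminescence after 48 hours' treatment.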
Active calls of the source: *; i = inactive; ? = inconclusive; · = not tested or not shown; ! = not active in a repeat; [ ] = dose if it differs, or a comment. Unless noted, calls follow the shape of the dose curve; as a rule, active = well fitted curve in the direction sought with a large enough effect; inconclusive = small, poorly fitted or top-dose-only effect, or another doubt; inactive = no such curve, though single readings can be large; an effect the other way counts as inactive or inconclusive. Unless noted, % is scaled to controls: 0 for no effect and ±100 for the full control effect.

SMILES	HT1080 IDH1KD tx	12-LOX inh	IL-1B inflam inh	TDP1 cell CPT	DT40 TDP1 no CPT	HT1080NT lethal
COc1ccc(C2c3cc(OC)c(OC)cc3CCN2C(=O)c2ccccc2Br)cc1OC (stereo not drawn)	1%	4%	?	-11%	?	-18%
CCOc1ccc(C2=C(C=Nc3c(C)n(C)n(-c4ccccc4)c3=O)C(c3ccc(F)cc3)c3ccccc3O2)cc1 (stereo not drawn)	0%	·	0	23µM*	?	5%
CCOc1ccc(NC(=O)c2c(NC(=O)CNCCN3CCOCC3)sc3c2CCC3)cc1	-23%	i	-11	?	15µM*	-4%
CCc1noc(-c2ccc(NCc3ccccc3)c([N+](=O)[O-])c2)n1	·	-11%	·	23µM*	18µM*	·
C#CCN1C(=O)S/C(=C/c2cn(C(C)C)c3ccccc23)C1=O	·	8%	·	·	·	·
COc1cccc2cc(C(=O)N(C)CCOc3ccccc3C)c(=O)oc12	·	47%	·	·	·	·
COC(=O)c1cccc(OCc2ccccc2C#N)c1	·	-46%	·	·	·	·
COc1ccc2c(c1)c(C(C)=O)c(C)n2CCc1ccc(OC)c(OC)c1	1%	-6%	-4	-3%	-13%	4%
CC1C(=O)N(Cc2cn(CCC3OCCO3)nn2)CCS(=O)(=O)N1Cc1ccc(-c2ccc(Cl)c(Cl)c2)cc1 (stereo not drawn)	?	12%	-19	15µM*	6.5µM*	?
O=C(Nc1ccccc1Cl)c1ccc([N+](=O)[O-])o1	21µM*	?	-97*	?	29µM*	?
CCc1ccc(-c2nc(CN3CCC(C(=O)N4CCN(c5ccccc5)CC4)CC3)c(C)o2)cc1	-16%	?	?	?	16µM*	-13%
CCN(CC1CCCN(CCc2cccc(F)c2)C1)C(=O)c1cc2ccccc2o1 (stereo not drawn)	?	-28%	-88*	26µM*	18µM*	?
COc1ccc(S(=O)(=O)N2CCCCCC2)cc1C(=O)N(C)Cc1ccco1	3%	-10%	-1	26µM*	18µM*	0%
C=CCc1cc(CNC)cc(OC)c1OCC	·	5%	·	·	·	·
C=CCNC(=O)CN1CCN(c2nc(-c3ccccc3)nc3ccccc23)CC1	·	4%	·	·	·	·
Nc1cccc(COCC(F)(F)C(F)F)c1	·	-4%	·	·	·	·
CC(C)CN1C(=O)c2cccn2CC1C(=O)Nc1ccccc1F (stereo not drawn)	·	3%	·	·	·	·
Nc1nccnc1C(=O)Nc1cccc(NC(=O)c2cccnc2)c1	·	15%	·	·	·	·
S=C1NC[C@H](Cc2ccccc2)N1CCCCC1CCCCC1	-17%	35µM*	-1	?	26µM*	?
Cc1ccccc1-c1nc(CS(=O)(=O)CC(=O)NCc2ccccc2Br)c(C)o1	·	-29%	·	·	·	·
C(#CCN1CCN(Cc2ccccc2)CC1)COCCOCc1ccccc1	·	-1%	·	·	·	·
O=[N+]([O-])c1cc(S(=O)(=O)Nc2ccc(Cl)cc2)ccc1N/N=C/c1ccccc1F	·	36%	·	·	·	·
COc1ccc([C@H]2CN(C(=O)c3nc(N)nc4c3CCCC4)C[C@@H]2N)cc1	·	-5%	·	·	·	·
O=C1NC[C@H](c2ccccc2)OC(=O)[C@@H](Cc2ccc(F)cc2)CC/C=C/C[C@@H]1CC(=O)N(CCO)Cc1ccccc1	·	-4%	-22	?	23µM*	-25%
O=C(NCCCN1CCCC1)C1CCN(C(=O)c2cc3sccc3n2Cc2ccc(F)cc2)CC1	?	2%	4	16µM*	?	?
SMILES	HT1080 IDH1KD tx	12-LOX inh	IL-1B inflam inh	TDP1 cell CPT	DT40 TDP1 no CPT	HT1080NT lethal
c1ccc2c(c1)ccc1ncccc12	1%	2%	-2	-21%	-18%	-7%
COc1ccc(-c2nc(C(N)=O)c3[nH]c(=O)n(-c4cccc(C)c4)c3n2)c(OC)c1	-10%	32%	-9	?	23µM*	-12%
CC1Sc2ccc(S(=O)(=O)N3CCC(C(=O)N4CCCC4)CC3)cc2NC1=O (stereo not drawn)	·	0%	·	·	·	·
COc1ccccc1N(CC(=O)Nc1ccccc1C(F)(F)F)S(=O)(=O)c1ccc(C)cc1	·	-27%	·	?	?	·
CC(C)c1cccc(NC(=O)c2n[nH]c(=O)c3ccccc23)c1	·	-10%	·	·	·	·
Cc1ccc2nc(N(CCCN(C)C)C(=O)c3cc(-c4cccs4)nc4ccccc34)sc2c1	?	-78%	?	16µM*	?	?
O=C(c1cc2ccccc2oc1=O)N1CCN(Cc2cccc(Cl)c2)CC1	·	-1%	·	·	·	·
CCN(CC)CCn1c(=N)n(CC(O)COc2ccccc2)c2ccccc21 (stereo not drawn)	?	-9%	-29	?	18µM*	16µM*
Cn1nc(-c2ccc(Cl)cc2)c2cc(C(=O)N3CCN(c4ccccn4)CC3)sc21	-2%	·	1	5.8µM*	5.8µM*	-9%
CN(C)c1cc(N/N=C/c2ccc(Cl)cc2)nc(N(C)C)n1	-15%	-11%	-3	?	18µM*	-18%
c1ccc(Nc2ncncc2-c2ccoc2)cc1	·	18µM*	·	?	-27%	·
Cc1cc(N2CCN(c3ccccc3)CC2)nc2ccccc12	-3%	?	95	-14%	-3%	1%
Cc1cc(NC(=O)COC(=O)C2(c3ccccc3)CC2)no1	·	-25%	·	·	·	·
COc1cc(CNCc2ccccn2)ccc1OCC(=O)NC1CCCCC1	-9%	5%	14	-21%	-24%	8%
Cc1oc(-c2cccc(Cl)c2)nc1CN1CCC(C(=O)NCc2cccnc2)CC1	-3%	0%	-13	?	-25%	1%
Cc1cccc(OCC(=O)Nc2cccc(-c3nc4ccccc4s3)c2)c1	·	-4%	·	?	?	·
COc1ccc(CC2(CO)CCN(S(=O)(=O)c3sccc3C)CC2)cc1	-20%	-2%	13	26µM*	?	3%
COC(=O)c1ccc(Cn2c(SCC(=O)NCc3ccccc3)nc3ccccc32)cc1	·	?	·	21µM*	23µM*	·
Cn1c(=O)c2cc(NC(=S)NC3CC3)ccc2n1Cc1ccccc1	5%	?	43	-32%	-21%	9%
CCN1C(=O)C2CC3(CCN(C(=O)c4ccc(OC)nc4)CC3)CN2C1=O (stereo not drawn)	·	21%	·	·	·	·
O=C(CSc1c2c(nc3cc(Cl)ccc13)CCCC2)N1CCN(c2ccccc2F)CC1	·	-8%	·	10µM*	6.5µM*	·
O=C1NC[C@H](c2ccccc2)OC(=O)[C@@H](Cc2ccc(F)cc2)CC/C=C/C[C@H]1CC(=O)N(CCO)Cc1ccccc1	·	?	-2	13µM*	12µM*	23µM*
CCCCNC(=S)Nc1ccc(-c2nc3ccc(C)cc3s2)cc1	10%	-15%	6	?	18µM*	4%
Cc1cccc(OCC(=O)O/N=C(\N)c2ccncc2)c1	0%	13%	3	3%	-3%	-1%
